Results reported in the supplement of paper PMC9446081.
Among all 39,000 compounds or so, about 220 (0.56%) showed activity. This excerpt belongs to a sample that is enriched for actives. A number with no mark means an inactive call.

tested on: Escherichia coli K-12 BW25113; assay: relative growth (OD600 normalised to plate interquartile mean) (fraction); higher = less growth inhibition, active = 0.2 or less; details: 50 µM; LB; incubation time: overnight (16-24 h)
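Note: Wild-type cells incubated without shaking, value is the mean of two biological replicates.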

`CN[C@H]1C[C@@H](N)[C@H](O)[C@@H](O[C@@H]2O[C@H](CO)[C@H](O)[C@@H]3O[C@@]4(O[C@H]23)O[C@H]([C@@H](N)CO)[C@H](O)[C@H](O)[C@H]4O)[C@@H]1O` was tested, and the relative growth was 0.0323 (active).
In the case of `CN(C)[C@@H]1C(=O)[C@H](C(N)=O)C(=O)[C@@]2(O)C(=O)[C@@H]3C(=O)c4c(O)cccc4[C@@](C)(O)[C@H]3C[C@@H]12`, the relative growth is reported as 0.182 (active).
In the case of `CN(C)[C@@H]1C(=O)[C@@H](C(N)=O)C(=O)[C@@]2(O)C(=O)[C@H]3C(=O)c4c(O)ccc(Cl)c4[C@@](C)(O)[C@H]3C[C@@H]12`, the relative growth is reported as 0.037 (active).
For `CN(C)[C@@H]1C(=O)C(C(N)=O)=C(O)[C@@]2(O)C(O)=C3C(=O)c4c(O)cccc4[C@](C)(O)[C@H]3C[C@@H]12`, the relative growth was 0.0416 (active).
For `CNC1C(O)C(OC2C(N)CC(N)C(OC3OC(C(C)O)C(O)C(O)C3N)C2O)OCC1(C)O` (centres undefined), the relative growth was 0.0438 (active).
In the case of `O=[N+]([O-])C(Br)(CO)CO`, the relative growth is reported as 0.0475 (active).
For `CC(=O)[O][Hg][c]1ccccc1`, the relative growth was 0.0564 (active).
In the case of `O=C1C=C2C(=CCOC2O)O1` (centres undefined), the relative growth is reported as 0.0434 (active).
With `O=[N+]([O-])c1ccc(N(CCO)CCO)c2c1no[n+]2[O-]` the relative growth was 0.0367 (active).

Going from `COC(=O)[C@]1(Cc2ccccc2N=[N+]=[N-])N=C(c2ccc(OCCCO)cc2)O[C@@H]1c1ccccc1N=[N+]=[N-]` to `CN(C)C(=O)[C@]1(Cc2ccccc2CN=[N+]=[N-])N=C(c2ccc(OCCCO)cc2)O[C@@H]1c1ccccc1N=[N+]=[N-]`, the relative growth falls from 1.03 to 1.02.

Compared with `CCOCC(=O)N1CC[C@H]2CNC[C@H]21`, `CN1[C@@H]2CC[C@@H]1C[C@H](O)C2` (some centres undefined) is higher in relative growth: 0.983 for the first, 1.01 for the second.

Compared with `CCCCCCCCCCCCCC(=O)O[C@@H]1[C@@H](C)[C@@]2(O)[C@@H](C=C(CO)C[C@]3(O)C(=O)C(C)=C[C@@H]23)[C@@H]2C(C)(C)[C@]12OC(C)=O`, `CC(=O)OC1CC2(C)C(c3ccoc3)CC3OC32C2(C)C(=O)C(O)=C3C(C)(C)C(=O)C=CC3(C)C12` (centres undefined) is higher in relative growth: 1.02 for the first, 1.06 for the second.

Going from `COc1c(C[C@@H](C)O)c2c3c(C[C@@H](C)O)c(OC)c(=O)c4c(O)cc5c(c6c(cc(O)c(c1=O)c62)OCO5)c43` to `COC(=O)C[C@](O)(CCC(C)(C)O)C(=O)O[C@@H]1C(OC)=C[C@]23CCCN2CCc2cc4c(cc2[C@H]13)OCO4`, the relative growth falls from 1.08 to 1.02.

Going from `CC12CCC(O)CC1CCC1C2CC(O)C2(C)C(C3=CC(=O)OC3)CCC12O` (centres undefined) to `C[C@@H]1O[C@@H](O[C@@H]2C[C@@H](O)[C@]3(CO)[C@H]4[C@H](O)C[C@]5(C)[C@@H](C6=CC(=O)OC6)CC[C@]5(O)[C@@H]4CC[C@]3(O)C2)[C@H](O)[C@H](O)[C@H]1O`, the relative growth rises from 0.988 to 0.995.

First: CC(=O)N1CCCC[C@]12CCNC2
Second: COc1cccc(C2(N)CCCC2)c1
The relative growth of the first is lower: 0.984 for the first, 1.02 for the second.

Compared with `CC1=C(O)C(=O)C=C2C1=CC=C1C2(C)CCC2(C)C3CC(C)(C(=O)O)CCC3(C)CCC12C` (centres undefined), `CC1(C)C(=O)C=CC2(C)C1=C(O)C(=O)C1(C)C2CCC2(C)C(c3ccoc3)CC3OC321` (centres undefined) is higher in relative growth: 1.02 for the first, 1.07 for the second.

Compared with `CCOC(=O)c1c(CN2CCN(c3ccccc3)CC2)n(Cc2ccccc2)c2cc(Br)c(O)cc12`, `O=C(Cc1ccccc1)c1ccccc1` is lower in relative growth: 1.03 for the first, 0.986 for the second.

Compared with `CO[C@@H]1C[C@@H](C[C@H]2CC[C@H](C)[C@H]([C@@H](C)C(=O)O)O2)O[C@]2(O[C@](C)([C@H]3CC[C@@](C)([C@H]4O[C@@H]([C@H]5O[C@@](O)(CO)[C@H](C)C[C@@H]5C)C[C@@H]4C)O3)C[C@H]2C)[C@@H]1C`, `CC(=O)OC1CC(OC2C(O)CC(OC3C(O)CC(OC4CCC5(C)C(CCC6C5CC(O)C5(C)C(C7=CC(=O)OC7)CCC65O)C4)OC3C)OC2C)OC(C)C1OC1OC(CO)C(O)C(O)C1O` (centres undefined) is higher in relative growth: 0.945 for the first, 0.995 for the second.

First: Cc1ccc(OC(=O)N(C)C[C@H]2OCc3ccccc3-c3c(n(C)c4ccccc34)C(=O)N([C@H](C)CO)C[C@@H]2C)cc1
Second: O=c1[nH]c2ccccc2n1C1CCN(Cc2ccc(-c3nc4cc5[nH]cnc5cc4nc3-c3ccccc3)cc2)CC1
The relative growth of the first is lower: 1 for the first, 1.09 for the second.

Compared with `Cc1nc(-c2ccc(-c3ccc(C(=O)N4CCc5cc6c(cc54)C4(CCN(C)CC4)CO6)cc3)c(C)c2)no1`, `COc1ccc(C(CN(C)C)C2(O)CCCCC2)cc1.Cl` (centres undefined) is higher in relative growth: 0.932 for the first, 1.14 for the second.

Compared with `CO[C@@H]1C=C[C@@H]2[C@H]1N2CCO` (some centres undefined), `OCC(Br)(Br)Br` is higher in relative growth: 0.968 for the first, 1.02 for the second.

First: CN[C@@H]1[C@@H](O)[C@@H](O[C@@H]2[C@H](O)[C@@H](O[C@H]3O[C@H]([C@@H](C)O)[C@@H](O)[C@H](O)[C@H]3N)[C@H](N)C[C@@H]2N)OC[C@]1(C)O
Second: CN[C@@H]1[C@@H](O)[C@@H](O[C@@H]2[C@@H](O)[C@H](O[C@H]3O[C@H](CN)CC[C@H]3N)[C@@H](N)C[C@H]2N)OC[C@]1(C)O.CN[C@@H]1[C@@H](O)[C@@H](O[C@@H]2[C@@H](O)[C@H](O[C@H]3O[C@H]([C@@H](C)N)CC[C@H]3N)[C@@H](N)C[C@H]2N)OC[C@]1(C)O.CN[C@@H]1[C@@H](O)[C@@H](O[C@@H]2[C@@H](O)[C@H](O[C@H]3O[C@H]([C@@H](C)NC)CC[C@H]3N)[C@@H](N)C[C@H]2N)OC[C@]1(C)O
The relative growth of the first is lower: 0.484 for the first, 0.624 for the second.

Compared with `C[C@@]1(C(=O)O)[C@H]2CC[C@@H](O2)[C@@]1(C)C(=O)O`, `C[C@@]12C(=O)OC(=O)[C@]1(C)[C@H]1CC[C@@H]2O1` is lower in relative growth: 0.979 for the first, 0.933 for the second.

Compared with `CC(=O)OC[C@]12CCC(C)=C[C@H]1O[C@@H]1[C@H](O)[C@@H](OC(C)=O)[C@@]2(C)[C@]12CO2`, `CC(C)C12OC1C1OC13C1(C)CCC4=C(COC4=O)C1CC1OC13C2O` (centres undefined) is lower in relative growth: 0.969 for the first, 0.947 for the second.

Compared with `[NH2][Pt]1([NH2])[O]C(=O)C2(CCC2)C(=O)[O]1`, `O=C1C=C2C(=CCO[C@@H]2O)O1` is higher in relative growth: 0.958 for the first, 1 for the second.

Going from `CC(C)(C)c1ccc(O)cc1` to `C[C@@H](N)Cc1ccc(O)cc1`, the relative growth falls from 0.998 to 0.992.

First: CNC(=O)Oc1cccc2ccccc12
Second: NCCc1cccc2ccccc12
The relative growth of the first is higher: 1.05 for the first, 1 for the second.

First: OCCN(CCO)CCO
Second: C=C(C)[C@@H]1CCC(C)=C[C@H]1c1c(O)cc(CCCCC)cc1O
The relative growth of the first is lower: 0.97 for the first, 1.01 for the second.

Compared with `NCC(=O)c1ccccc1`, `C[C@@H]1CC[C@@]2(OC1)O[C@H]1C[C@H]3[C@@H]4CC=C5C[C@@H](O[C@@H]6O[C@H](CO)[C@@H](O[C@@H]7O[C@@H](C)[C@H](O)[C@@H](O)[C@H]7O)[C@H](O)[C@H]6O[C@@H]6O[C@@H](C)[C@H](O)[C@@H](O)[C@H]6O)CC[C@]5(C)[C@H]4CC[C@]3(C)[C@H]1[C@@H]2C` is lower in relative growth: 1 for the first, 0.913 for the second.
